# High-throughput results deposited in PubChem BioAssay by National Center for Advancing Translational Sciences (NCATS).
# The list is not random: actives were taken first. Their share in the collection is about 7.3%.
# VP16 counter – counter-screen for ROR gamma inhibitors: Gal4-VP16 reporter. AID 2546. 310,000 compounds, 3.5% hits. Drosophila S2 Gal4-VP16 UAS-luciferase, luminescence, 20 h. Potency, µM (highest dose often 53.6 µM), actives largely listed as inhibitors;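 also: Gal4-VP16 expression switched on by copper sulfate through the metallothionein promoter; nearly all actives have a fitted effect of over 50% in size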
# Tau fibril FP – blocks human tau fibril formation measured by polarization | P10636 | K18 P301L tau heparin fibrillization, Alexa594 FP, 6 h | Potency, µM (titrated, usually from 57.7 µM), most hits filed as inhibitors | 280,000 compounds, 0.39% hits; also: nearly all actives have a fitted effect of over 55% in size
# Target sequence (P10636 561-689 P618L limits assumed): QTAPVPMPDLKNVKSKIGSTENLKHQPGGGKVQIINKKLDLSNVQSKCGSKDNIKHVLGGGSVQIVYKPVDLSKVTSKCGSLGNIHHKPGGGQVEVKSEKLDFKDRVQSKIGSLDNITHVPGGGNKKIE
#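 Human K18 P301L fragment (15 uM unlabeled plus 0.24 uM Alexa 594-labeled) in 100 mM sodium acetate pH 7 with compound, aggregation induced by 20 uM heparin for 6 hr at 37 C. ThT (30 uM) added for 1 hr, then Alexa 594 FP read.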
# Tau fluor counter – counter-screen for tau fibril formation inhibitors. tau K18 P301L Alexa594 fluorescence, heparin fibrillization. Potency, µM (highest dose often 57.7 µM). 280,000 compounds, 0.93% hits. AID 1463; also: nearly all actives have a fitted effect of over 55% in size
#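 Human tau K18 P301L (15 uM unlabeled, 0.24 uM Alexa 594-labeled) in 100 mM sodium acetate pH 7 with 20 uM heparin, 6 hr at 37 C. ThT 30 uM added, 1 hr ambient; Alexa 594 FP and total fluorescence read at 555/632 nm.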
# Tau ThT inhib – tau fibrillization inhibition (ThT binding); P10636; recombinant tau K18 P301L (four-repeat tau fragment), heparin-induced fibrillization, ThT fluorescence; Potency, µM (titrated, usually from 57.4 µM), actives largely listed as inhibitors; 270,000 compounds, 2.1% hits; AID 1460; also: nearly all actives have a fitted effect of over 55% in size
#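 Tau K18 P301L fragment (15 uM unlabeled plus 0.24 uM Alexa 594-labeled) in 100 mM sodium acetate pH 7 with compound, fibrillization induced by 20 uM heparin for 6 hr at 37 C. Thioflavin T (30 uM) added, fluorescence read after 1 hr (ex 450, em 510 nm).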
# RORg inh – ROR gamma (mouse) transcription inhibition | Potency, µM (titrated, usually from 53.6 µM), hits mostly inhibitors | 310,000 compounds, 5.4% hits | P51450 | Drosophila S2 Gal4-RORgamma UAS-luciferase reporter, 20 h | AID 2551; also: nearly all actives have a fitted effect of over 60% in size
# Target sequence (P51450 whole entry, looked up, the tested form may be a part): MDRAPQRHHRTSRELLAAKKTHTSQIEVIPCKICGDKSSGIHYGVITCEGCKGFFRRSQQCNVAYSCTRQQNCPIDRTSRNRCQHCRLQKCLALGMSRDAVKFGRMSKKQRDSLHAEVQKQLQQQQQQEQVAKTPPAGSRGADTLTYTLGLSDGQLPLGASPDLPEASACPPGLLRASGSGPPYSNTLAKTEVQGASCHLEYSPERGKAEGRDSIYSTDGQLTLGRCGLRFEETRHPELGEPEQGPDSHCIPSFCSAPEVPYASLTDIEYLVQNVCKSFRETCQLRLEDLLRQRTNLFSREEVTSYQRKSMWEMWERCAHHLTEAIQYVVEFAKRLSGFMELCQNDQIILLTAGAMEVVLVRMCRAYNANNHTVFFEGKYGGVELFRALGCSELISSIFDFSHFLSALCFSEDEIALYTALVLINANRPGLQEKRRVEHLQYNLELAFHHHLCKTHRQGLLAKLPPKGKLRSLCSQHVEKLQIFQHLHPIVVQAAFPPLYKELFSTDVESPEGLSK
#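 Drosophila Schneider cells stably carrying a metallothionein-driven Gal4 DBD–ROR gamma fusion and a UAS-Photinus luciferase reporter were exposed to compound for 1 hr, then induced with copper sulfate (700 uM final) for 20 hr at ambient temperature before luminescence reading.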
# A number is an active result; . = inactive; ? = inconclusive; / = no result given; [ ] = dose if it differs, or a comment. Calls follow the shape of the dose curve; as a rule, active = well fitted curve in the direction sought with a large enough effect; inconclusive = small, poorly fitted or top-dose-only effect, or another doubt; inactive = no such curve, though single readings can be large; an effect the other way counts as inactive or inconclusive.
SMILES,VP16 counter,Tau fibril FP,Tau fluor counter,Tau ThT inhib,RORg inh
Nc1nc2nc(-c3ccccc3)cc(=O)n2[nH]1,.,.,.,.,.
CC(=O)Nc1ccc(NC(=O)/C=C/c2ccccc2)cc1,.,.,.,.,.
COCCn1c(SCC(=O)Nc2ccccc2OC)nc2ccccc2c1=O,.,/,/,/,?
CNC(=S)NC12CC3CC(CC(C3)C1)C2,7.9µM,.,.,.,2.5µM
CC(/C=N\NC(=O)Cn1c(C)nc2ccccc21)=C\c1ccccc1,13µM,.,.,.,.
CC(=O)Nc1ccc2c(c1)C(C)(C)C(C)N2C (configuration not stated),.,?,28µM[fluorescent],?,.
COC(=O)c1ccc(NC(=O)Cn2c(=O)oc3ccccc32)cc1,/,.,.,.,/
Cc1ccc(-n2ccc(=O)c(-c3ccnc(SCc4cccc(Cl)c4)n3)n2)cc1,.,.,.,.,0.282µM
COc1cc(/C=C(\C#N)c2nc(-c3cc4ccccc4oc3=O)cs2)ccc1O,.,.,?,3.55µM,.
Cc1ccc(-n2ncc3c(NC4CCCCCC4)ncnc32)cc1,/,.,.,.,/
CCn1c(=S)[nH]c2cc(C(=O)OC)ccc2c1=O,11.2µM,.,.,.,12.6µM
Cc1cc(C)nc(N/N=C/C2=C(N3CCOCC3)C(=C\c3ccc(Cl)cc3)/CC2)n1,?,.,.,11µM,10µM
Cc1cc(=O)cc(C)n1-c1ccccc1N,.,/,/,/,.
CCCn1c(-c2ccc(F)cc2)nc2c(NCCN3CCOCC3)nc(C)nc21,.,.,.,.,.
O=C(O)CC12CSc3[nH]c(=O)sc3C1c1ccccc1OC2=O (configuration not stated),.,?,.,25µM,.
COc1ccc(OC)c(/C=N/NC(=O)c2cc3c(OC)cccc3[nH]2)c1,.,.,?,/,.
Cc1ccc(NC(=O)c2[nH]cnc2C(=O)NN)cc1,.,.,.,.,?
CCSc1ncc(/C=N/Nc2ccc([N+](=O)[O-])cc2)n1C,.,.,?,0.89µM,.
COc1ccc(S(=O)(=O)/N=C2\C=C(Nc3ccc(O)cc3)C(=O)c3ccccc32)cc1,5.6µM,/,/,/,10µM
CCN(CC)C(=O)C1=C(C)Nc2nc3ccccc3n2C1c1cccc(Cl)c1 (configuration not stated),/,.,.,.,/
Cc1[nH]n(-c2nc(-c3cccc([N+](=O)[O-])c3)cs2)c(=O)c1C,?,.,.,?,?
O=C(CCc1ccccc1)NNC(=S)NC(=O)c1ccc(Cl)cc1,11.2µM,.,.,.,12.6µM
CCOC(=O)c1c(-c2ccncc2)csc1N,.,.,.,.,.
Nc1cc(-c2ccc(Br)cc2)nn1S(=O)(=O)c1cccc2nsnc12,.,.,13µM[quencher],?,.
CC(C)CN1C(=O)NC2(CCCc3ccccc32)C1=O (configuration not stated),.,/,/,/,.
SMILES,VP16 counter,Tau fibril FP,Tau fluor counter,Tau ThT inhib,RORg inh
O=C(NNC(=S)Nc1ccc(Br)cc1)c1cccnc1,?,/,/,/,10µM
CCN(c1ccccc1)S(=O)(=O)c1ccc(Cl)c(NC(=O)CN(C)C2CCN(C)CC2)c1,.,/,/,/,.
CCOc1ccc2nc(N3CCN(C(=O)C(C)C)CC3)sc2c1,/,.,.,?,/
CCOC(=O)c1c(NC(=O)/C=C/C(=O)O)sc(C)c1-c1ccc(Cl)cc1,.,?,.,32µM,.
Cc1ccccc1-c1nnc(-c2ccc(Br)cc2)o1,2.82µM,.,.,.,.
O=C(Cc1ccccc1)Nc1nc(=O)c2ccccc2s1,4.47µM,.,.,.,?
CC1=C(C(=O)c2ccccc2)C(c2ccc(OC(F)F)cc2)NC(=S)N1 (configuration not stated),.,.,.,.,.
Cc1ccccc1NC(=O)CSc1nc2c(c(-c3ccco3)c1C#N)CCCC2,.,.,.,.,?
CCC(=O)N1CCN(c2ccc(NC(=O)c3ccc(N4CCOCC4)c([N+](=O)[O-])c3)cc2)CC1,.,/,/,/,.
CC(=O)c1c(C)[nH]c(C(=O)Nc2ccc(C)c(S(=O)(=O)Nc3ccc(C)cc3C)c2)c1C,.,?,22µM[quencher],.,.
O=C(NNc1nc2cc3c(cc2s1)OCO3)c1ccc(F)cc1,?,.,.,.,1.26µM
CCOC(=O)c1c(C)[nH]c2c1cc(O)c1ccccc12,?,.,?,16µM,.
CC1NC(C(=O)O)Cc2c1[nH]c1ccccc21 (configuration not stated),/,.,.,.,/
Cc1cc(CNC(=O)c2cccc([N+](=O)[O-])c2C)c2ccccc2n1,10µM,.,.,.,.
CCCOc1ccc2cc(-c3ccccn3)c(=O)oc2c1,5µM,.,.,?,7.1µM
CCOc1ccc(S(=O)(=O)N(CC(=O)NCc2cccnc2)c2ccc(F)cc2)cc1,.,/,/,/,.
COc1cccc(CN(C)C(=S)Nc2cccc(C)c2)c1,?,.,.,.,11µM
CCc1ccccc1NC(=O)CCc1c(C)nc2cc(-c3ccccc3)nn2c1C,/,.,.,.,/
COc1ccc(C(OCCN2CCC[C@@H](C(=O)O)C2)(c2ccc(OC)cc2)c2ccc(OC)cc2)cc1,.,.,.,.,.
O=C(NCc1ccco1)c1nc2nc(-c3cccs3)cc(C(F)(F)F)n2n1,.,.,.,?,.
COc1ccc(-c2[nH]c(-c3ccc4c(c3)OCO4)nc2-c2ccccc2)cc1,.,.,14µM[quencher],?,.
CCOc1ccc(NC(=O)C(=O)NCCc2csc(-c3ccc(F)cc3)n2)cc1,/,.,.,.,/
CC(=O)c1c(C)[nH]c(C(=O)Nc2nc(C)cs2)c1C,10µM,.,.,.,4.5µM
Cc1ccc(C)c(NC(=O)/C(C#N)=C/c2ccc(C(C)C)cc2)c1,/,.,.,.,/
S=C(N/N=C1\C2CN3CCN(C2)CC1(c1ccccc1)C3)Nc1ccccc1,2.8µM,.,.,.,5µM
SMILES,VP16 counter,Tau fibril FP,Tau fluor counter,Tau ThT inhib,RORg inh
C=CCNC(=O)c1ccc(-n2cccc2)cc1,.,.,.,.,.
Cc1ccc(NC(=O)NCc2c(-n3cccc3)sc3c2CCCC3)c(Cl)c1,/,.,.,.,/
Cc1cccnc1CCNC(=O)c1ccc(OC2CCN(Cc3ccccn3)CC2)cc1,?,/,/,/,14.1µM
C=CCn1c(-c2cc(-c3ccc(C)cc3)nc3ccccc23)n[nH]c1=S,10µM,.,?,.,0.89µM
COc1ccc2c(c1)Cc1sc(NC(=O)c3cccc(Cl)c3)nc1-2,/,.,.,?,/
CCOc1ccc(NC(=S)NC(=O)/C=C/c2ccc(OC)c(OC)c2)c([N+](=O)[O-])c1,2.5µM,.,.,.,1.1µM
